Screening results deposited in PubChem BioAssay by several laboratories.
Only some compounds are listed: those with a hit (about 1.6% of all), similar ones and a draw of the others.
PABP FP inh = PABP poly(A) RNA binding inhibitors, primary screen, biochemical, fluorescence polarization, uHTS | Polyadenylate-binding protein 1 (Homo sapiens), P11940 | calls only at 35 µM | 290,000 tested, 1% active | AID 2014, 2009;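 note: calls also rest on retests at 20 µM and on dose response follow-up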
eIF4H FP inh = human eIF4H binding inhibitors, primary screen, translation initiation inhibitor project, biochemical, uHTS, fluorescence polarization; Eukaryotic translation initiation factor 4H (Homo sapiens), Q15056; eIF4H fluorescence polarization binding assay; inhibition, % at 35 µM; 290,000 tested, 0.94% active;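 note: calls also rest on retests at 20 µM and on dose response follow-up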
MLLE-PAM2 inh = inhibitors of PABP1 MLLE–PAM2 peptide binding, primary screen, biochemical, fluorescence polarization, FITC-PAM2, GST-MLLE | Polyadenylate-binding protein 1 (Homo sapiens), P11940 | inhibition, % at 20 µM | 360,000 tested, 0.36% active; in the data active = inhibition above about 35%, passing the limit was not always enough;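 note: plate controls were DMSO wells with GST-MLLE for no effect and wells lacking GST-MLLE protein for full effect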
eIF4E-4G inh = eIF4E–eIF4G protein interaction inhibitors, primary screen, biochemical, uHTS, TR-FRET, eIF4GI fragment | TR-FRET eIF4E-eIF4GI(517-606) binding, 2 h | inhibition, % at 21.7 µM | 220,000 tested, 0.37% active;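 active = inhibition above about 30%, limit read from the data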;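 note: 0% = full FRET control wells and 100% = background wells lacking eIF4GI fragment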
PERK inhibitor = block of dimerizer-induced PERK translation repression, primary screen, PERK inhibitor project, CHO PERK-DD cells, SEAP luminescence, HTS. Eukaryotic translation initiation factor 2-alpha kinase 3 (Homo sapiens), Q9NZJ5. AID 1416, 2008. inhibition, % at 5.6 µM. 220,000 tested, 0.17% active. CHO PERK-DD fusion, SEAP luminescence translation reporter;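 active = inhibition above the mean inhibition of all tested compounds plus 3 SD, set separately per screening campaign, cut at about 2.9% in these data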;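 note: PERK kinase domain activated by AP20187 dimerizer at 100 nM; 0% = DMSO with dimerizer and 100% = rapamycin at 8.4 µM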
* marks the source's active call; other numbers are inactive results; i = inactive; ? = inconclusive; · = no result given; + = active, no number; [ ] = remark or other dose. Unless noted, the rule behind the calls is not given here.

SMILES | PABP FP inh | eIF4H FP inh | MLLE-PAM2 inh | eIF4E-4G inh | PERK inhibitor
NC(=O)C1CCN(C(=O)CN(C2CCCCC2)S(=O)(=O)c2ccc(F)cc2)CC1 | i | 2 | -1 | · | ·
CC1=C(C(=O)N2CCOCC2)CC(CC(=O)NCCc2ccccn2)C(=O)N1Cc1ccccc1 (centres undefined) | · | · | -1 | · | ·
OC1c2c(F)cccc2N=C2CCCCCN21 (centres undefined) | · | · | 11 | · | ·
CN1C(=O)/C(=C2/C=CC=CN2C)OC1=S | i | -8 | 40* | -1 | 0
Cc1[nH]c2ccccc2c1C(O)c1ccncc1 (centres undefined) | i | 13 | 6 | 2 | 0
Cc1cc(/C([O-])=C(/C(=S)Nc2ccc(F)cc2)[n+]2ccccc2)c(C)n1-c1ccc(F)cc1 | i | 67* | -23 | 3 | 1
O=C(NC(=S)Nc1ccc(CN2CCCCC2)cc1)c1ccco1 | i | -8 | 36* | 1 | 0
COC(=O)CCCC1=CC2=CC(=O)C(C)(OC(=O)c3cccs3)C(=O)C2=CN1CCCOC(C)C (centres undefined) | + | 61 | 13 | -3 | ·
CSCC[C@H](NC(=O)c1ccc2c(c1)OCO2)c1nnc2ccccn12 | i | -9 | 9 | · | ·
COC(=O)c1[nH]c2ccccc2c1NC(=O)/C=C/c1ccc2c(c1)OCO2 | + | -12 | 10 | 1 | 1
O=C(NC(=S)Nc1cc([N+](=O)[O-])ccc1O)c1cccnc1 | i | 7 | 42* | -1 | 0
COc1ccc(C(=O)NCc2ccc3c(c2)cc(C)n3C)cc1 | i | 49 | 51* | 2 | 1
Cc1oc(C)c2c(=O)ccc3c(c12)OC(N)=C(C#N)C3c1ccc(F)cc1 (centres undefined) | + | 70* | -55 | 2 | 1
CSc1nc(SCCO)c2sc3nc(-c4ccco4)c4c(c3c2n1)CC(C)(C)OC4 | + | 44 | -13 | 12 | 1
CN1N=C(C(=O)Nc2ccc3c(c2)CCC3)CCC1=O | i | -11 | -5 | 6 | 0
COc1ccc(CNC(=O)c2ccccc2SCC(=O)NCc2ccco2)cc1 | · | · | 4 | · | ·
O=c1c2ccccc2sn1-c1cc(S(=O)(=O)N2CCOCC2)ccc1N1CCCC1 | i | 11 | 27 | 56* | -1
CCCCc1nc2sc3c(=O)n(N)cnc3c2c2c1CCC2 | i | -2 | 5 | -7 | 3.0*
COc1cccc2c1OCC(C(=O)O)C2 (centres undefined) | i | 32 | -4 | 1 | 1
O=C(COc1cccc(Oc2ccccc2)c1)Nc1ccc(SC(F)F)cc1 | i | 7 | -14 | -13 | 1
O=C(Nc1ccc(F)cc1)NC1CCCCCCC1 | i | -6 | 7 | · | ·
COCCc1nc2ccc(C(=O)N(C)Cc3cccc(-n4nc(C)cc4C)c3)cc2o1 | i | -12 | 6 | · | ·
COc1cccc(C(=O)Nc2nnc(-c3ccc(F)cc3)o2)c1 | i | 6 | -12 | 95* | ·
CCCCNC(=S)NNC(=O)c1csc(C)c1 | + | + | -18 | -3 | 1
O=C(CSc1nc2cc(Cl)ccc2s1)c1cc2ccccc2o1 | + | 45* | -17 | -3 | 0
SMILES | PABP FP inh | eIF4H FP inh | MLLE-PAM2 inh | eIF4E-4G inh | PERK inhibitor
O=Cc1cccn1-c1c(C(=O)O)cnn1-c1ccccc1 | i | -8 | -4 | 3 | 2
COC(=O)c1cc(=O)n(Cc2ccc3c(c2)OCO3)c(=Nc2ccc(F)c(Cl)c2)s1 | i | 2 | 2 | 9 | 2.9*
COc1ccc(-c2cc(C(=O)NCC3CCCO3)c3cc(C(C)C)ccc3n2)cc1 (centres undefined) | · | · | -1 | · | ·
Cc1ccc(S(=O)(=O)NCCc2nnc(SCc3cccnc3)n2C)cc1 | i | 2 | 3 | · | ·
COC(=O)C1=C(C)N(Cc2ccccc2)C(=NCCCCO)N[C@H]1c1ccccc1 | + | 28 | · | · | ·
COc1ccccc1C(=O)Nc1cc(C)on1 | i | -6 | 11 | · | ·
N#C/C(=C\c1cn(CC(=O)N2CCCCC2)c2ccccc12)C(=O)NCc1ccc2c(c1)OCO2 | + | 62* | -6 | -10 | 1
CCCCn1c(-c2csc3ccccc23)n[nH]c1=S | i | -10 | -36 | 0 | 0
O=C(COc1ccc(C(=S)N2CCOCC2)cc1Cl)Nc1ccccc1Cl | i | 9 | 41* | 6 | 1
NC(=O)COC(=O)c1cccc2c1-c1ccccc1C2=O | + | ? | 13 | -3 | 2
CCS(=O)(=O)c1ccc2c(c1)N(S(=O)(=O)c1ccc(Cl)cc1)CC(C(=O)O)O2 (centres undefined) | i | -2 | 7 | 5 | 1
CC(=O)Nc1ccc(N=Cc2nc(-c3ccc(C)cc3)oc2O)cc1 | ? | ? | 39 | -5 | 0
Cc1ccc(C(=O)N/N=C/c2cn(Cc3ccccc3)c3ccccc23)cn1 | i | -8 | 1 | 6 | -2
O=C(Nc1cc2cc([N+](=O)[O-])ccc2oc1=O)c1cccs1 | + | -18 | · | -4 | 1
CCN(CC)C(=O)COC(=O)c1cc(-c2ccco2)nc2ccccc12 | + | 82* | 19 | 34* | 0
Cc1cc(C=O)c(C)n1-c1cccc(C(=O)O)c1 | i | 80* | -2 | 2 | 2
NS(=O)(=O)c1ccc(CCNC(=O)COC(=O)/C=C/c2cc(Br)ccc2F)cc1 | · | · | -27 | · | ·
Cc1ccc(S(=O)(=O)NCc2ccc3c(c2)cc(C)n3C)cc1 | + | 58* | 35 | -6 | 2
CC[C@@]1(O)C(=O)OCc2c1cc1n(c2=O)Cc2cc3c(N)cccc3nc2-1 | + | 92* | -9 | -3 | ·
COc1ccccc1Cc1c(-c2ccccc2)nc2c(C)cc(Br)cn12 | · | · | -10 | · | ·
Cc1ccc(NC2c3ncccc3C(=O)N2c2ccccc2C)cc1C (centres undefined) | i | -14 | -1 | 91*[fluorescence artefact?] | 0
CCN(CC)c1ccc(N=Cc2c(C)[nH]c3ccccc23)cc1 | i | 9 | -15 | 32*[fluorescence artefact?] | 1
Cn1c(CCC(=O)O)nc2cc(S(=O)(=O)N3CCCC3)ccc21 | · | · | -11 | · | ·
COc1cccc(CNCCSc2nnnn2C)c1 | i | -3 | -1 | 8 | -1
COc1ccc(C2CC(=O)N3CN(c4ccccc4F)CSC3=C2C#N)cc1OC (centres undefined) | i | 14 | -17 | 5 | 1
SMILES | PABP FP inh | eIF4H FP inh | MLLE-PAM2 inh | eIF4E-4G inh | PERK inhibitor
CC1(C)c2ccccc2N2CCC(=O)NC21/C=C/c1ccco1 (centres undefined) | + | ? | -75 | 3 | 0
COC/C=C/C1=CC2=CC(=O)C(C)(OC(=O)c3ccco3)C(=O)C2=CO1 (centres undefined) | ? | ? | · | 19 | ·
O=C(NC(=S)NCCO)c1cn(-c2ccccc2)nc1-c1ccccc1 | i | -4 | 50* | -1 | 0
NC(=O)c1cccnc1OCC(F)(F)F | i | -8 | 22 | -1 | 0
CC1(C(=O)NS(=O)(=O)c2ccc(C#N)cc2)CCN1C(=O)Cc1ccccc1Cl (centres undefined) | · | · | 7 | · | ·
CN(Cc1ccccc1)C(=O)c1[nH]cnc1C(=O)N[C@@H](CCCCNC(=O)OC(C)(C)C)C(=O)OC(C)(C)C | + | 84* | 3 | 3 | 0
